# Test results reported in PubChem BioAssay AID493201 (National Center for Advancing Translational Sciences (NCATS), 2011).
# Inconclusive results are not listed. Entries that show only a call come without a potency. Activity calls are given as the source filed them. The call rests on the fitted dose curve; in most records, active means well fitted activation curve with a large enough effect; inconclusive means small, poorly fitted or top-dose-only effect; inactive means no such curve, though single readings can be large or run the other way.
# Assay: qHTS Assay for Identifying a Potential Treatment of Ataxia-Telangiectasia: Secondary assay (no NCS) hit validation;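 further: phosphorylated KAP1 signal as a proxy for ATM-like kinase activity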
# Conditions: A-T patient fibroblasts, AlphaLISA, no DNA damage added, 90 min; series mostly up to 76.9 µM
# Outline: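 hTERT-immortalized A-T patient fibroblasts (F2112), 500 cells/well, exposed to compounds at up to 76.7 uM final without NCS at 37C. KAP-1 phosphorylation measured by AlphaLISA after lysis and 6 h detection at 25C.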
# Potency means the concentration at half of the fitted maximal effect.
row,Compound,Potency
1,O=C(C[n+]1cccc2ccccc21)c1ccc(NC(=O)c2ccccc2)cc1,inactive
2,C(=N\Nc1ccccn1)/c1c[nH]c2ccccc12,inactive
3,COc1ccc(Oc2ncnc3c2oc2ccc(Br)cc23)cc1,inactive
4,O=C1C2C3C=CC(CC3)C2C(=O)N1c1cccc(Br)c1 (stereo not drawn),inactive
5,O=C(CN1C(=O)c2cccc([N+](=O)[O-])c2C1=O)NCc1ccccc1,inactive
6,CC(=O)Nc1ccc(S(=O)(=O)NCC2(N3CCOCC3)CCCCC2)cc1,inactive
7,Nc1nc2ccccc2cc1-c1cccs1,inactive
8,CNC(=S)N/N=C/c1ccc2c(c1)OCCO2,inactive
9,O=C(c1ccc(F)cc1)N1CCC(c2ccccc2)C1 (stereo not drawn),inactive
10,CCOC(=O)c1c(CSc2ccsc2)n(C)c2cc(Br)c(O)c(CN(C)C)c12,26 µM (active)
11,CC1=C/C(=C\C=C(C#N)C#N)N(C)c2ccccc21,inactive
12,CC1C(c2ccccc2)N(C)C(c2ccccc2)CC1(O)c1ccccc1 (stereo not drawn),13 µM (active)
13,COc1ccc(-c2cc(C(F)(F)F)c(C#N)c(SCC(=O)O)n2)cc1OC,inactive
14,COc1ccccc1NC(=O)C1CCCN(S(=O)(=O)c2ccc(-n3cnnn3)cc2)C1 (stereo not drawn),inactive
15,CSc1nc(SCC(=O)O)c2c3c(sc2n1)COC(C)(C)C3,inactive
16,COc1cc(/C=N/NC(=O)c2c(C)nc3ccc(Cl)cn23)cc(OC)c1OC,3.68 µM (active)
17,O=C(O)c1ccc(/C=C/c2nc3ccccc3c(=O)[nH]2)cc1,inactive
18,CNC(=S)N(CCc1c(C)[nH]c2ccc(Cl)cc12)Cc1cccnc1,inactive
